MITF primary: inhibitors of human MITF. inhibition, % at 2.6 µM. O75030. AlphaScreen MITF homodimerization, bead proximity signal. 650,000 tested, 0.91% active; in the data active = inhibition above about 50%;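 also: 0% = vehicle wells with protein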
Target sequence (O75030 whole entry, looked up): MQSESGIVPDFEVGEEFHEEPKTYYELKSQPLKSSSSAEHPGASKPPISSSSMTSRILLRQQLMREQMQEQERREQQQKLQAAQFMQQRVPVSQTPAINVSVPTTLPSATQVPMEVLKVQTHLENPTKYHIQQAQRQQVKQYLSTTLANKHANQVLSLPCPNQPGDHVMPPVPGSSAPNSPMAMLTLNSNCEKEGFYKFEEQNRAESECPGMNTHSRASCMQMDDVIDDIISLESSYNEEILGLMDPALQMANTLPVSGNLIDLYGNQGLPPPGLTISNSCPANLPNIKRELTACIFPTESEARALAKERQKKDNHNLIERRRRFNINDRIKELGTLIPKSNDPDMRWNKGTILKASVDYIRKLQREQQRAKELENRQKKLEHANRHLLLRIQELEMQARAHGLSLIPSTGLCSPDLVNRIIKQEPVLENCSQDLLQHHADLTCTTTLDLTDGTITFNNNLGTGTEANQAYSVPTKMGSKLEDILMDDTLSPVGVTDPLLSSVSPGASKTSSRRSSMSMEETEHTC
TEAD-YAP block: TEAD-YAP interaction inhibition; HEK-TIYL cells, TEAD-Gal4/YAP UAS-luciferase luminescence; inhibition, % at 9.12 µM; 640,000 tested, 1.4% active; in the data active = inhibition above about 32%;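 also: 0% = median of test compound wells and 100% = reference inhibitor wells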
GPR151 activ: activates the human receptor GPR151; Q8TDV0; PathHunter beta-arrestin GPR151 cells, luminescence; activation, % at 11.2 µM; 650,000 tested, 1% active; AID 1508602; in the data active = activation above about 4.9%;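 also: 0% = median of compound wells and 100% = cells with positive control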
FBW7 act: human FBW7 E3 ligase activation, primary screen; normalized activity (activation), % at 26.1 µM; Q969H0; AlphaScreen FBW7–phospho-cyclin E peptide binding, activator screen; 650,000 tested, 0.13% active; in the data active = normalized activity above about 1.9%;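 also: purified mutant Fbw7 with reduced substrate affinity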
* marks the source's active call; other numbers are inactive results. The list is not random: actives were taken first. Their share in the collection is about 3.5%.

SMILES	MITF primary	TEAD-YAP block	GPR151 activ	FBW7 act
CN(C(=O)c1ccccc1Cl)C1CCS(=O)(=O)C1 (stereo not drawn)	-8	5	0	0
O=C(OC(c1ccccc1)c1nccc2ccccc12)c1ccc(F)cc1 (stereo not drawn)	-18	52*	1	1
Cc1cc(Br)ccc1N1C(=O)Nc2ccccc2N1O	20	-2	-1	0
COc1ccccc1C(=O)Nc1noc2ccccc12	15	27	-5	0
Cn1ccnc1SCC(=O)N1c2ccccc2Sc2ccc(C(F)(F)F)cc21	9	-6	0	0
COc1ccc(-c2cc(CC(=O)NC3CCCC3)no2)cc1OC	-13	5	1	0
CN(C)S(=O)(=O)c1ccc(-c2cn3ccccc3n2)cc1	-1	-7	-2	0
COc1cc(Nc2nccn3c(-c4ccsc4)cnc23)cc(OC)c1OC	16	55*	1	1
Cc1ccccc1S(=O)(=O)Nc1cc(Br)cc2cccnc12	18	36*	1	0
Nc1nc2ccc(Cc3ccc4nc(N)sc4c3)cc2s1	10	41*	-1	0
Cn1c(Nc2ccc(-n3cc(CC(=O)NCc4nc5ccccc5[nH]4)c4ccccc43)nn2)nc2ccccc21	10	-16	1	0
CCN(CC)S(=O)(=O)c1cc(C(=O)Nc2ccc(C)c(F)c2)ccc1F	8	-37	-1	0
CC(C)NC(=O)N1CCC(c2nnc(C3CC3)s2)CC1	12	4	-1	2.1*
O=C(CSc1nc2[nH]ncc2c(=O)n1-c1ccccc1)Nc1ccc([N+](=O)[O-])cc1Cl	-2	15	-1	0
C(=N\Nc1nncc2ccccc12)/c1ccc2c(c1)OCCO2	1	98*	-8	0
COc1ccc2c(c1)O[C@@H]1COc3cc(OC)c(OC)cc3[C@@H]1C2=O	33	32*	0	0
CC(=O)Nc1ccc(Nc2nc(Nc3ccncn3)nc3c2ncn3-c2ccccc2)cc1	5	14	2	5.1*
Cc1ccccc1C(=O)OCC(=O)c1cc(C)n(Cc2ccco2)c1C	14	69*	-1	0
CC(=O)N=CC1=C(O)c2ccccc2C1=O	8	24	0	0
Fc1ccc(N2CCN(Cc3cccnc3)CC2)cc1	37	11	1	0
CS(=O)(=O)N1CCCCC1C(=O)Nc1ccc(Cl)cc1 (stereo not drawn)	16	18	-1	1
Cc1c(C(c2cc(C(C)(C)C)c(O)c(C(C)(C)C)c2)c2c(C)n(C)n(-c3ccccc3)c2=O)c(=O)n(-c2ccccc2)n1C	7	12	1	0
O=C(OC1CCCCC1=O)c1ccc(S(=O)(=O)NCc2ccco2)cc1 (stereo not drawn)	14	0	0	0
COc1cccc(-c2ocnc2C(=O)Nc2ccc(N3CCC(C)CC3)c(C(N)=O)c2)c1	7	-6	0	9.2*
CCN(CC)CCCNC(=O)c1ccc(CNc2nc(=S)[nH]c3ccccc23)cc1	3	-4	1	0
SMILES	MITF primary	TEAD-YAP block	GPR151 activ	FBW7 act
CC(=O)c1cccc(NC(=O)Nc2ccccc2)c1	0	-25	-1	0
COc1ccc(NC(=O)c2cc(-c3ccccc3)nc3ccccc23)c(OC)c1	-7	8	0	0
CC(C)(C)OC(=O)N/N=C/c1cccc(O)c1	3	84*	-4	0
CCC(C(=O)Nc1cc(OC)c(OC)cc1C(=O)O)c1ccccc1 (stereo not drawn)	9	-1	-2	0
COc1ccc(N(CC(=O)c2cccn2C)S(=O)(=O)c2ccccc2)cc1	8	6	-2	0
CCc1ccc(Nc2ncc(C(=O)OC)c3ccccc23)cc1	13	-9	0	4.0*
O=c1c2ccccc2nc(-c2ccc(F)cc2)n1NC/C=C/c1ccccc1	-11	-5	0	0
COc1ccc(SCC(=O)N(CCN(C)C)c2nc3ccccc3s2)cc1	-8	-18	-1	0
OCCC1CCCCN1c1ccnc2c(-c3cccc(Cl)c3)cnn12 (stereo not drawn)	-7	90*	0	0
Cc1cnc(C(=O)Nc2ccccc2-c2nnn(CC(=O)NC3CCCCC3)n2)cn1	2	0	0	0
CN(CC(O)COc1cc(Cl)ccc1Cl)S(=O)(=O)O (stereo not drawn)	-2	15	0	0
CCOC(=O)c1sc(NC(=O)c2ccccc2)nc1C	-1	-59	-1	0
N#Cc1sc(NC(=O)c2ccc(Br)cc2)nc1Cl	2	47*	-6	0
COc1cc(Nc2cccc(C(=O)NCCN(C(C)C)C(C)C)n2)cc(OC)c1OC	14	-1	1	0
COc1ccc(C(NC(=O)c2cccnc2)c2cc(Cl)c3cccnc3c2O)cc1 (stereo not drawn)	6	40*	1	0
CCCN(CCC)C(=O)CSc1nc2ccsc2c(=O)n1Cc1ccccc1F	4	3	0	1
CC[n+]1ccc(/C=C/c2ccc(N(C)C)cc2)cc1	1	82*	1	0
Cc1ncc(CO)c(/C=N/Nc2nc3ccccc3[nH]2)c1O	86*	-11	1	-1
CC(=O)c1cccc(-c2nc(NCCN3CCOCC3)c3ncn(-c4ccccc4)c3n2)c1	14	66*	1	0
C=CCNC(=O)c1cc(-c2ccc(O)cc2)on1	6	34*	-1	0
COc1cc(/C=N/O)ccc1OCc1ccccc1F	-13	38*	-4	0
O=c1c2c3c(sc2nc2c4ccccc4cnn12)CCCC3	-9	53*	-5	0
Cc1ccc(CNC(=O)CN(Cc2ccccc2)S(=O)(=O)c2ccccc2)cc1	12	5	-1	0
CSCCCN1CCCC(c2ccnc(SCCN3CCCC3)n2)C1 (stereo not drawn)	-9	-7	0	0
Cc1ccc(C2CC(C(F)(F)F)n3nc(C(=O)N4CCN(c5ccc(F)cc5)CC4)c(Cl)c3N2)cc1 (stereo not drawn)	0	24	0	0
SMILES	MITF primary	TEAD-YAP block	GPR151 activ	FBW7 act
CCCOc1ccc2nc(NC(=O)OC)[nH]c2c1	-5	34*	-1	0
CC1CCN(C(=O)CCl)c2ccccc2S1 (stereo not drawn)	15	67*	0	0
CN(C)c1ccc(Nc2nc(N)c3ccccc3n2)cc1	23	91*	-10	-1
Cc1cc(-c2ccc(NC(=O)[C@H]3COc4ccccc4O3)cc2)ccn1	23	75*	0	0
O=C(NCCCN1CCc2ccccc2C1)c1ccc2nc(N3CCCCC3)sc2c1	-4	-59	-1	0
CC(=O)c1ccc(-c2cc(F)cc3c2OC(CNC(=O)/C=C/c2cccnc2)C3)s1 (stereo not drawn)	0	33*	-1	0
CC1=CCC(C(=O)Nc2nccs2)C(C(=O)Nc2nccs2)C1 (stereo not drawn)	-9	-6	4	0
O=C(/C=C/c1ccc(Br)cc1)Nc1ccccn1	11	35*	-7	0
Cc1ccccc1NC(=O)c1cccc2c1C(=O)c1ccccc1-2	12	53*	0	0
COc1ccc(CNC(=O)CCSCc2ccccc2Cl)cc1	6	3	-1	0

Screening results (PubChem)
